Results from the supplement of paper PMC11006884.
Of roughly 6,500 targets only a part is listed; those with a hit were picked by preference. About 2% of all pairs of compound and target were hits. Unmarked numbers belong to inactive results.

Compound: COC(=O)C#Cc1ccccc1 [methyl 3-phenylpropiolate]
Test: log2 ratio of iodoacetamide-alkyne labeling of the cysteine site, DMSO over compound (competition); higher = stronger covalent engagement of the cysteine by the compound, active = 1 or more
Details: 500 µM; treatment time 1 h; system: HEK293T cell lysate
Outline: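 HEK293T lysate (2 mg/mL) was treated with DMSO or electrophile (500 µM, 1 h, ambient temperature), then iodoacetamide alkyne (1 h), clicked to sCIP-TMT reagents, pooled, trypsin-digested overnight at 37 °C, streptavidin-enriched and acid-eluted. Peptides were run on Orbitrap Eclipse LC-MS/MS with FAIMS and quantified in FragPipe. The log2 competition ratio per cysteine is mean control-channel over mean compound-channel reporter intensity. Duplicate channels and three replicates were used, and cysteines quantified in only one replicate were excluded.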

Chain of UniProt P27695 (P27695 whole entry, looked up): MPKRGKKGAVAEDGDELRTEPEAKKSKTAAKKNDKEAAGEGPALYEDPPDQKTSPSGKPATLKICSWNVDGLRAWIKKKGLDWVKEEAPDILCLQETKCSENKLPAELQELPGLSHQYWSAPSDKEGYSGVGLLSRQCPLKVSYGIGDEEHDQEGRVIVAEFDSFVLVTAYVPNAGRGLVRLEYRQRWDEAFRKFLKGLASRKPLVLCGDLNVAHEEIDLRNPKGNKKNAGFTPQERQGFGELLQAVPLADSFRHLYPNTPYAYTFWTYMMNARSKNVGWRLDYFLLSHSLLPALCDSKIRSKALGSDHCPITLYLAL
Chain of UniProt P35613 (P35613 whole entry): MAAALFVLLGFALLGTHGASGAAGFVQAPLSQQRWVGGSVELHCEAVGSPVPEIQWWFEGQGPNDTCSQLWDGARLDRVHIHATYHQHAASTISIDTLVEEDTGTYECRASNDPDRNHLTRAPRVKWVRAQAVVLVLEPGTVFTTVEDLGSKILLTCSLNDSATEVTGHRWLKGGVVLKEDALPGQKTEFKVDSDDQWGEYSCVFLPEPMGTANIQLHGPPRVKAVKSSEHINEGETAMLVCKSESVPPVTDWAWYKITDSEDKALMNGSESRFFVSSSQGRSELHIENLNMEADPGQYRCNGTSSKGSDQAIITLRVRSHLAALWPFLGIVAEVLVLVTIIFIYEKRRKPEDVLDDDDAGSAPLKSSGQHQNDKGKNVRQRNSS
Chain of UniProt P51553 (P51553 whole entry): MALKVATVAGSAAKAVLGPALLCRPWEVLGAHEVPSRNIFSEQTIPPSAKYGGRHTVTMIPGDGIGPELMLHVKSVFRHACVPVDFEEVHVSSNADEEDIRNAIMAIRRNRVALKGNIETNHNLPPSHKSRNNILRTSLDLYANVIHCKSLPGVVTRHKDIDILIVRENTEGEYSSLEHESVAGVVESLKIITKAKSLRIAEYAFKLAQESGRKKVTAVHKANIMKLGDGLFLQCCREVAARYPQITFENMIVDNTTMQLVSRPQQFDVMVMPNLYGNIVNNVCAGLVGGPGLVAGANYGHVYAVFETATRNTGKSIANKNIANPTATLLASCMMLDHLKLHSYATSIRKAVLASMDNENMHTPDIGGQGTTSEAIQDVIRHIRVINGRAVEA
Chain of UniProt P08238 (P08238 whole entry, looked up): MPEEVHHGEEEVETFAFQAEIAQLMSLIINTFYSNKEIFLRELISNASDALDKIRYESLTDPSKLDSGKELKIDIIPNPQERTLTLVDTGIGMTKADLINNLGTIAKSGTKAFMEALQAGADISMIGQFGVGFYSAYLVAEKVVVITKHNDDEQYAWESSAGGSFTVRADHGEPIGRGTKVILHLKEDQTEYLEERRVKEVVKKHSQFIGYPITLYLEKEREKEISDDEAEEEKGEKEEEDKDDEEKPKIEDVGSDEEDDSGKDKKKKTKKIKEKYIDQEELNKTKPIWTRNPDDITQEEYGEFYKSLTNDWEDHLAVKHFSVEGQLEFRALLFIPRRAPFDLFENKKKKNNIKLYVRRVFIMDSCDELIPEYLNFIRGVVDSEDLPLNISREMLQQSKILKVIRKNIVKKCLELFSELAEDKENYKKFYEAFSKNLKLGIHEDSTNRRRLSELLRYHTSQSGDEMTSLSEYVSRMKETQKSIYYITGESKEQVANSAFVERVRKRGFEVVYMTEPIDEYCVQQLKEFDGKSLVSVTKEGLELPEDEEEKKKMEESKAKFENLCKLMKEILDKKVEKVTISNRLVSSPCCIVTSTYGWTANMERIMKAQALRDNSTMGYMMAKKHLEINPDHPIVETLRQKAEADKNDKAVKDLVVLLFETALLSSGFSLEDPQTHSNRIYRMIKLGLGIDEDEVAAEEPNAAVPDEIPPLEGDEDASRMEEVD
Chain of UniProt P38432 (P38432 whole entry, looked up): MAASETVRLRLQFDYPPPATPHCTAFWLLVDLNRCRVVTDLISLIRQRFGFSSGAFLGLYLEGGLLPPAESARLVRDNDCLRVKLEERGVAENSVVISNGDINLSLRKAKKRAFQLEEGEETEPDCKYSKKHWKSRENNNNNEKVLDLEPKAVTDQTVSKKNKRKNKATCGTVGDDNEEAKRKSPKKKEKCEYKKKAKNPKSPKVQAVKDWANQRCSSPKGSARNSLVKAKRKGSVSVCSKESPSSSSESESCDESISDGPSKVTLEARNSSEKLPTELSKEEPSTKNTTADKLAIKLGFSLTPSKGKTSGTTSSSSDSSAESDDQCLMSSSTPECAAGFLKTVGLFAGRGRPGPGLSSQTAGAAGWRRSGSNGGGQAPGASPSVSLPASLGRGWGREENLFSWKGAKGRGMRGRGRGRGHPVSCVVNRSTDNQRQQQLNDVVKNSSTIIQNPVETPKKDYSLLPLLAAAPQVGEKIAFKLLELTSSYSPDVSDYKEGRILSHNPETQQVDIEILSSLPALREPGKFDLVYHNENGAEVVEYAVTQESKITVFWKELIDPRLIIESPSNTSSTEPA
Chain of UniProt P52306 (P52306 whole entry, looked up): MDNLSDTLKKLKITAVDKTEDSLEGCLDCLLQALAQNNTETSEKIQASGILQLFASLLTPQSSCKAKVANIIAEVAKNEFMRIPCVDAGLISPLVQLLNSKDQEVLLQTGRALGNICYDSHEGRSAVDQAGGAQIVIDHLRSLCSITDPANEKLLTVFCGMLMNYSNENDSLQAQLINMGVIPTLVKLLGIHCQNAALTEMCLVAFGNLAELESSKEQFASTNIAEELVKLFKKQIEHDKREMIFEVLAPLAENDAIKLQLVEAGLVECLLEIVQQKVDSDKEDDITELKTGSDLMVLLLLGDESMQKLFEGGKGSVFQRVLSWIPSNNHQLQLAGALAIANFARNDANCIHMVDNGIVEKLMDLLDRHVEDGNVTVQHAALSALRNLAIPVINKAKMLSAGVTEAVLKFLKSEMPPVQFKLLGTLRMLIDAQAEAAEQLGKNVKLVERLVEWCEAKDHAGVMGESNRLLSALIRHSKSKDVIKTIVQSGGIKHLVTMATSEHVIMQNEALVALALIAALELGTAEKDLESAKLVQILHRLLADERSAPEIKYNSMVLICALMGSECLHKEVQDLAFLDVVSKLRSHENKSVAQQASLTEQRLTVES
Chain of UniProt P20073 (P20073 whole entry, looked up): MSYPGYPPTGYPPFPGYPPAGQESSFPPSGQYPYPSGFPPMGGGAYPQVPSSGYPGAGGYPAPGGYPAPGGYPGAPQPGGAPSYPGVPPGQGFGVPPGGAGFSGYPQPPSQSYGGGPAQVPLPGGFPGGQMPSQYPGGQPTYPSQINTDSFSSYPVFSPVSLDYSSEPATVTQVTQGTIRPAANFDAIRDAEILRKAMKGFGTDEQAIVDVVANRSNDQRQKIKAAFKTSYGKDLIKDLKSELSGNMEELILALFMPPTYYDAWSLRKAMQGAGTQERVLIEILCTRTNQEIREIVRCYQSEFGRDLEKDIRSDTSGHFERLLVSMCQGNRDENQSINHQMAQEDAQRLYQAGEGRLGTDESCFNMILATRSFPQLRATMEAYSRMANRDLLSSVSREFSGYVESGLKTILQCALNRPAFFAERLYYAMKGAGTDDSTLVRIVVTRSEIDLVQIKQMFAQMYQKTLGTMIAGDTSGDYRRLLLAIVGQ
Chain of UniProt P12277 (P12277 whole entry): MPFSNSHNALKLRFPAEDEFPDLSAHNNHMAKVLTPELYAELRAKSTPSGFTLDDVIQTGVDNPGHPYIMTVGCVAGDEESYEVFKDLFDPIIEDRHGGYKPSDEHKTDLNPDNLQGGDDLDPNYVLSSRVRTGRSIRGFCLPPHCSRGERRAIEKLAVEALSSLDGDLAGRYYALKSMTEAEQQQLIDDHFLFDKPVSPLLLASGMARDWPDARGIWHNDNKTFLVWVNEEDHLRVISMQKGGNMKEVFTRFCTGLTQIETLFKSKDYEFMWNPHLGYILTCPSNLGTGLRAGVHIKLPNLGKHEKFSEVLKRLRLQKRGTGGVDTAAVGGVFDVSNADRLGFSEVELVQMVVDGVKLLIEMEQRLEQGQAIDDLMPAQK
Chain of UniProt P30825 (P30825 whole entry): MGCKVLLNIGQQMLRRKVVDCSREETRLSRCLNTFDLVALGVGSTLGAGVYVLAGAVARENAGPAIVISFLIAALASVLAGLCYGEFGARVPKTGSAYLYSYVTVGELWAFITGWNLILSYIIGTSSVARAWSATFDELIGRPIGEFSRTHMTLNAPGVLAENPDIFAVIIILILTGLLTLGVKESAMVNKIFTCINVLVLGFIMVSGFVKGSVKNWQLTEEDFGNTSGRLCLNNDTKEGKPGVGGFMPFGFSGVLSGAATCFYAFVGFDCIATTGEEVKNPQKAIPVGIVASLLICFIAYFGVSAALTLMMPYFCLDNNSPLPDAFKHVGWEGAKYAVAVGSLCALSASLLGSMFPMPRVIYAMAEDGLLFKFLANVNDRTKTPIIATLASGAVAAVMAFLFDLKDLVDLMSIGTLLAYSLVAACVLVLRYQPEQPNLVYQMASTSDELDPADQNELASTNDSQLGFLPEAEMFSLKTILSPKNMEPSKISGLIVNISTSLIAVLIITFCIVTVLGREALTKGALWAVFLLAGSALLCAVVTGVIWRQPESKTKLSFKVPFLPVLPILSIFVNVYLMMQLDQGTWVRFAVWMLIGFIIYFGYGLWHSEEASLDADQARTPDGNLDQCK
Chain of UniProt P06733 (P06733 whole entry, looked up): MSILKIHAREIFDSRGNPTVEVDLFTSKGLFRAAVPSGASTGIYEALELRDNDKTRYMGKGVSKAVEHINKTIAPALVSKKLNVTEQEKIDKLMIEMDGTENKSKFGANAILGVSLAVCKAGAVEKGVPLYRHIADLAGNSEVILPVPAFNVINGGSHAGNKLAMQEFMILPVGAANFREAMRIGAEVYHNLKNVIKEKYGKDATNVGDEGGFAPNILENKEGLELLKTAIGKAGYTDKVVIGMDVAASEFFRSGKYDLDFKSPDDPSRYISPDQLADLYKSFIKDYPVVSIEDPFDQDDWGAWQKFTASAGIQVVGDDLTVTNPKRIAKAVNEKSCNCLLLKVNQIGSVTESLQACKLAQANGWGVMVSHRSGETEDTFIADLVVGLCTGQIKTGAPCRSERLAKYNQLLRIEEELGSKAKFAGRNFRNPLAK

Target | log2 ratio of iodoacetamide-alkyne labeling
SLC7A1 C628 (UniProt P30825) | 0.105
ENO1 C357 (UniProt P06733) | -0.0848
RPL14 C42 (UniProt P50914) | 1.82 (active)
CCT4 C252 (UniProt P50991) | -0.0169
UROD C308 (UniProt P06132) | 0.28
PHKA1 C1082 (UniProt P46020) | 0.236
TCEA1 C271 (UniProt P23193) | -0.116
RAP1GDS1 C85 (UniProt P52306) | 0.197
UniProt P0CG30_C105 | -0.204
SLC25A5 C160 (UniProt P05141) | 0.177
HSP90AB1 C521 (UniProt P08238) | 0.298
BSG C242 (UniProt P35613) | 0.215
APEX1 C93 (UniProt P27695) | 0.0645
IDH3G C81 (UniProt P51553) | 0.412
UniProt P28482_C254 | -0.0158
UniProt P10155_C71 | 0.136
RANBP2 C1296 (UniProt P49792) | 0.543
CBX5 C133 (UniProt P45973) | 0.17
MTHFD2 C145 (UniProt P13995) | 0.057

Target | log2 ratio of iodoacetamide-alkyne labeling
TMPO C280 (UniProt P42166) | 1.09 (active)
PLS3 C33 (UniProt P13797) | 1.04 (active)
RRM1 C352 (UniProt P23921) | 0.357
IMPDH2 C140 (UniProt P12268) | 1.11 (active)
IMPDH2 C95 (UniProt P12268) | -0.293
RPS5 C66 (UniProt P46782) | 2.5 (active)
CAPZB C206 (UniProt P47756) | 0.316
MKI67 C2206 (UniProt P46013) | 0.603
ACADSB C175 (UniProt P45954) | 0.109
ACAA1 C177 (UniProt P09110) | 0.162
MCM4 C162 (UniProt P33991) | 0.055
HCFC1 C1872 (UniProt P51610) | 1.32 (active)
MAP1B C2088 (UniProt P46821) | 0.329
CKB C283 (UniProt P12277) | 0.217
UniProt P26639_C343 | 0.143
COIL C126 (UniProt P38432) | 0.729
ANXA7 C363 (UniProt P20073) | 0.0125
PEX5 C11 (UniProt P50542) | 0.204
